Data from PubChem BioAssay (EPA / NIEHS).
The source made the active and inactive calls. Rule for the calls: active = hit-call score of the fitted dose curve at least 0.9, where 1 is the maximum; inactive = score below 0.9.

These compounds were tested on Monocyte Chemoattractant Protein-1 (MCP1), CCL2 (gene 6347) (assay: BSK_LPS_MCP1: BioMAP Diversity Plus: LPS Assay for Monocyte Chemoattractant Protein-1 (MCP1) Biomarker Activity (AID 2283081;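 for AC50: co-culture stimulated with LPS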)). Conditions: primary human HUVEC with PBMC; actives raise or lower the signal.
Protocol: BSK_LPS is a cell-based, multiplexed-readout assay that uses umbilical vein endothelium and peripheral blood mononuclear cells, a human vascular primary cell co-culture, with measurements taken at 24 hours after chemical dosing in a 96-well plate.BSK_LPS_MCP1 is an assay component measured in the BSK_LPS assay. It measures MCP-1 antibody related to regulation of gene expression using ELISA technology.Data from the assay component BSK_LPS_MCP1 was analyzed into 1 assay endpoint. This assay endpoint, BSK_LPS_MCP1, was analyzed with bidirectional fitting relative to DMSO as the negative control and baseline of activity. Using a type of binding reporter, gain or loss-of-signal activity can be used to understand changes in the signaling as they relate to the gene CCL2. Furthermore, this assay endpoint can be referred to as a primary readout, because this assay has produced multiple assay endpoints where this one serves a signaling function. To generalize the intended target to other relatable targets, this assay endpoint is annotated to the cytokine intended target family, where the subfamily is chemotactic factor.
The levels of cell surface (or secreted, indicated by the prefix "s") biomarker endpoints were measured by ELISA. Overt cytotoxicity to cells in confluent adherent cultures (all systems other than the BT system) was assessed by measuring total protein levels using sulforhodamine B (SRB) staining in parallel cultures at the time of biomarker measurements, indicated as SRB endpoints. For proliferation assays for adherent cell types, individual cell types are cultured at sub-confluence and relative cell numbers quantified by SRB staining at time points optimized for each system (48 h: 3C and CASM3C systems; 72 h: BT and HDF3CGF systems; 96 h: SAg system). SRB was performed by staining cells with 0.1% SRB after fixation with 10% TCA and reading wells at 560 nm.Viability and proliferation of PBMC (T cells) was quantified by Alamar Blue reduction for the SAg and BT systems. For PBMC viability (referred to as PBMC Cytotoxicity within the assay endpoint names), cells were plated (75,000/well in a 96-well plate) and then chemical samples added for 1 h before addition of activators, SEB and TSST-1 (20 ng/mL final concentration each). Cells were incubated for 90 h. Then, Alamar Blue (20 uL/well) (Invitrogen, Cat DAL1100) was added for 6 h, and the plates were read with a fluorescence microplate reader at 546/580 nm (excitation/emission). For PBMC proliferation, cells were plated and activated as above but incubated for only 16 h prior to addition of Alamar Blue. Plates were read after 6 h.

Row | SMILES | outcome | AC50
1 | Cc1cn([C@H]2C[C@H](N=[N+]=[N-])[C@@H](CO)O2)c(=O)[nH]c1=O | inactive | –
2 | CCCCCCCCCCCC[N+](C)(C)C | – | 25.5 µM (active)
3 | Cc1ncc(CO)c(CO)c1O | inactive | –
4 | Clc1cc(Cl)c2c(c1)N=C1CCCCCN1C2 | inactive | –
5 | COc1cc(C(=O)NC2CCN(C)CC2)ccc1Nc1ncc2c(n1)N(C1CCCC1)CC(F)(F)C(=O)N2C | – | 11.7 µM (active)
6 | Cc1occc1C(=O)Nc1ccc(C(=O)N2CCC(F)(F)/C(=C\C(=O)N3CCC(N4CCCCC4)CC3)c3ccccc32)cc1 | inactive | –
7 | Cc1cc2c(cc1C(F)(F)F)N(C(=O)Nc1ccc(Oc3cccnc3C)nc1)CC2 | inactive | –
8 | CC(C)(O)c1ccc(CNC(=O)c2cccnc2Oc2ccc3nonc3c2)cc1 | inactive | –
9 | CN1C(=O)CC[C@H]1c1cccnc1 | inactive | –
10 | O=CCCCC=O | inactive | –
11 | CCCCCCCCCC(=O)O | inactive | –
12 | CCCCOC(=O)c1ccc(O)cc1 | inactive | –
13 | CCN(Cc1cccc(S(=O)(=O)O)c1)c1ccc(C(=C2C=CC(=[N+](CC)Cc3cccc(S(=O)(=O)O)c3)C=C2)c2ccccc2S(=O)(=O)[O-])cc1 | inactive | –
14 | C[C@]12CC[C@@H]3c4ccc(O)cc4CC[C@H]3[C@@H]1CC[C@H]2O | – | 14.1 µM (active)
15 | c1ccc2n[nH]nc2c1 | inactive | –
16 | O=C=NCCCCCCN=C=O | inactive | –
17 | Cc1oc2c(NC(=O)c3c(Cl)cccc3Cl)cccc2c1C(C)(C)O | inactive | –
18 | Cc1cc(F)ccc1-c1cc(N2CC[C@@H](O)[C@H]2CO)ncc1N(C)C(=O)C(C)(C)c1cc(C(F)(F)F)cc(C(F)(F)F)c1 | – | 10.8 µM (active)
19 | CC1(C)NC(=O)N(c2ccc([N+](=O)[O-])c(C(F)(F)F)c2)C1=O | inactive | –
20 | O=C1c2ccccc2C(=O)N1CCc1noc(-c2ccc(CN3CCCCCC3)s2)n1 | inactive | –

Row | SMILES | outcome | AC50
21 | CN1C(=O)N(c2ccccc2Br)Cc2cnc(Nc3ccc4c(c3)OCC(CO)O4)nc21 (stereo not given) | – | 5.19 µM (active)
22 | CN(C)c1ccc(C(=C2C=CC(=[N+](C)C)C=C2)c2ccc(N(C)C)cc2)cc1 | – | 0.269 µM (active)
23 | CCN(CC)C(=O)c1cc(S(=O)(=O)Cc2ccccc2)c(N2CCC(c3ccccc3)CC2)cc1N(CC)CCN(C)C | – | 19.5 µM (active)
24 | CC1=CC(=O)/C(=C(/C)O)C(=O)O1 | inactive | –
25 | CC(O)CC(C)(C)O (stereo not given) | inactive | –
26 | O=C(O)Cc1cc(I)c(Oc2ccc(O)c(I)c2)c(I)c1 | inactive | –
27 | CCCCCCCC[Si](OCC)(OCC)OCC | inactive | –
28 | CC(=O)N1CCN(c2ccc(OC[C@H]3CO[C@](Cn4ccnc4)(c4ccc(Cl)cc4Cl)O3)cc2)CC1 | – | 31 µM (active)
29 | CCCCCCCCN(C)CCCCCCCC | inactive | –
30 | OC12N=C(c3ccccc3)SC1Cc1cc(Cl)ccc12 (stereo not given) | inactive | –
31 | CCCCCc1ccc(N)cc1 | inactive | –
32 | O=C1CCC(C2CCCCC2)CC1 | inactive | –
33 | CCCCCCCCCCCCO | – | 34.8 µM (active)
34 | Oc1ccccc1 | inactive | –
35 | CC(C)(C)c1csc(-c2cc3cc(OCc4ccccc4CC(=O)O)ccc3o2)n1 | – | 22.6 µM (active)
36 | CCCCCCCCOc1ccc(C(=O)c2ccccc2)c(O)c1 | inactive | –
37 | O=C(OCCCCCCOC(=O)c1ccccc1)c1ccccc1 | inactive | –
38 | CCCCOC(=O)CC(CC(=O)OCCCC)(OC(C)=O)C(=O)OCCCC | inactive | –
39 | CCN(Cc1cccnc1)C(=O)c1cccc(Cl)c1[C@]1(C)C(=O)N(Cc2ccc(OC)cc2OC)c2ccc(Cl)cc21 | – | 8.28 µM (active)
40 | CC[C@@H]1C[C@H](N(Cc2cc(C(F)(F)F)cc(C(F)(F)F)c2)C(C)=O)c2cc(C(F)(F)F)ccc2N1C(=O)OC(C)C | inactive | –
